Active and inactive are the calls of the source. How the source made its calls: active means hit-call score of the fitted dose curve at least 0.9, where 1 is the maximum; inactive means score below 0.9.
Each compound was assayed on Pyruvate Dehydrogenase Kinase 4 (PDK4), PDK4 (gene 5166) (assay: LTEA_HepaRG_PDK4: Life Technologies and Expression Analysis (LTEA) Assay for Pyruvate Dehydrogenase Kinase 4 (PDK4) using HepaRG (AID 2283525)). Details: mRNA level, 48 h; actives raise or lower the signal.
How it was run: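 HepaRG (human liver line), 48 h chemical exposure, 8-pt half-log CRC top 100 uM, 0.5% DMSO vehicle, duplicates. Readout: TaqMan qRT-PCR of PDK4 mRNA, housekeeping-normalized; gain/loss fit relative to DMSO baseline.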

| Compound | outcome | AC50 |
| --- | --- | --- |
| C=C(C)CN(CC)c1c([N+](=O)[O-])cc(C(F)(F)F)cc1[N+](=O)[O-] | inactive | – |
| N#Cc1c[nH]cc1-c1cccc2c1OC(F)(F)O2 | – | 83.9 µM (active) |
| CCOc1nc(C(Cl)(Cl)Cl)ns1 | – | 0.95 µM (active) |
| CCN(CC)c1nc(C)cc(OP(=S)(OC)OC)n1 | inactive | – |
| O=C(Nc1ccccc1-c1ccc(Cl)cc1)c1cccnc1Cl | inactive | – |
| COC(=O)NS(=O)(=O)c1ccc(N)cc1 | inactive | – |
| CC(C)NC(=O)N1CC(=O)N(c2cc(Cl)cc(Cl)c2)C1=O | – | 12.7 µM (active) |
| CC(C)Oc1cccc(NC(=O)c2ccccc2C(F)(F)F)c1 | – | 50 µM (active) |
| O=C1C2CC=CCC2C(=O)N1SC(Cl)(Cl)Cl (stereo not given) | inactive | – |
| OC(c1ccc(Cl)cc1)(c1ccc(Cl)cc1)C(Cl)(Cl)Cl | – | 80.5 µM (active) |
| COc1ccc(-c2ccccc2)cc1NNC(=O)OC(C)C | inactive | – |
| CCCC(=NOCC)C1=C(O)CC(CC(C)SCC)CC1=O (stereo not given) | inactive | – |
| CC(C)=CC1C(C(=O)OCc2coc(Cc3ccccc3)c2)C1(C)C (stereo not given) | – | 50 µM (active) |
| CC1(C)C(C=C(Cl)Cl)C1C(=O)OC(C#N)c1cccc(Oc2ccccc2)c1 (stereo not given) | – | 50 µM (active) |
| CO/N=C(/C1=NOCCO1)c1ccccc1Oc1ncnc(Oc2ccccc2Cl)c1F | – | 11.7 µM (active) |
| CNC(=O)N(C)c1nnc(C(C)(C)C)s1 | inactive | – |
| N#CN=C1SCCN1Cc1ccc(Cl)nc1 | inactive | – |
| CCCCOCN(C(=O)CCl)c1c(CC)cccc1CC | – | 50 µM (active) |
| Nc1cnn(-c2ccccc2)c(=O)c1Cl | inactive | – |
| O=c1n(Cl)c(=O)n(Cl)c(=O)n1Cl | inactive | – |

— PubChem BioAssay (EPA / NIEHS)
